From PubChem BioAssay
Hits are enriched below; roughly 10% of the tested compounds scored in any of these assays.
Lmaj promast – reduces viability of Leishmania major promastigotes; resazurin fluorescence viability; inhibition, % at 10 µM; 200,000 compounds, 9% hits; in the data active = inhibition above about 50%;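 note: promastigotes grown with compound for 44 hours at 28 °C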
ROMK primary – modulators of human ROMK potassium channel | Tet-inducible ROMK, thallium flux fluorescence; actives lie on both sides | B-score at 10 µM | 130,000 compounds, 2% hits | AID 1918;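 active = signal ratio slope over the read window, or its plate-corrected B-score, at least 3 SD from the plate mean, either direction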;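 note: B-score of the F/F0 ratio slope over 7 to 12 s after thallium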
Target sequence (P48048 whole entry, looked up): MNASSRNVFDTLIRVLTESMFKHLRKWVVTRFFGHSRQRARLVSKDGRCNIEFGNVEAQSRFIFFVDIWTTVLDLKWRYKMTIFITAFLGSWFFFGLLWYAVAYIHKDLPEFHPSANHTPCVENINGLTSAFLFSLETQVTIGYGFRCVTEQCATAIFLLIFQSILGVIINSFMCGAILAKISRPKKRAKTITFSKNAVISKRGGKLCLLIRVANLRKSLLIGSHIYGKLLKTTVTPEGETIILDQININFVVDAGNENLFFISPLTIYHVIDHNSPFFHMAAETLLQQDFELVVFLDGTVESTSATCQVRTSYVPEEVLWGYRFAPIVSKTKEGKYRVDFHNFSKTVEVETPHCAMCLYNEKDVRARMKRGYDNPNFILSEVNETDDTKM
bCat KO growth – beta-catenin-lacking colon tumor cell growth suppression; 140,000 compounds, 1.5% hits; HCT116 beta-catenin knockout viability, CellTiter-Glo, 60 h; active compounds read low; viability, % at 10 µM;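 active = viability at or under a set limit, the compound median less 4 SD, cut at about 6% in these data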;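 note: 0% = Hyamine 1622 control at 20 µM and 100% = untreated cell control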
HCT116 PTEN-null – PTEN-deleted cell growth suppression | AID 827 | HCT116 PTEN-null viability, CellTiter-Glo, 60 h; active compounds read low | viability, % at 10 µM | 140,000 compounds, 1.2% hits;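 active = viability at or below a set limit, 4 SD under the median of all tested compounds, cut at about 3.7% in these data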;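 note: PTEN knockout HCT116 line with beta catenin targeted HCT116 as companion control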
p97 inhibitor – human p97 ATPase inhibition; P55072; recombinant p97 ATPase, Kinase-Glo ATP luminescence, 3 h; inhibition, % at 8 µM; 220,000 compounds, 0.42% hits; AID 1481; in the data active = inhibition above about 15%;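 note: 0% = DMSO vehicle and 100% = wells lacking enzyme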
Insulin prom inh – TRM-6 insulin promoter activity inhibition; 130,000 compounds, 0.9% hits; inhibition, % at 2 µM; TRM-6 cells (human fetal islet line), insulin promoter-eGFP reporter, imaging; reporter expression induced with tamoxifen;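 active = inhibition above the mean plus 3 SD, with well images judged a real hit on visual review, cut at about 60% in these data, passing the limit was not always enough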
An asterisk follows results filed as active.

For CC(=O)C1C(c2ccc(Cl)cc2)c2c(noc2C)CC1(C)O (stereo unspecified) the results were p97 inhibitor -3.
`Nc1nc(C(=O)N2CCOCC2)nn1S(=O)(=O)c1ccc(Cl)cc1` gave Lmaj promast -6, bCat KO growth 95, HCT116 PTEN-null 102, p97 inhibitor -1 and Insulin prom inh -390.
Screening N/C(=N\OC(=O)N1c2ccccc2Sc2ccccc21)c1ccccc1 returned Lmaj promast 91*, ROMK primary 0.27, bCat KO growth 78, HCT116 PTEN-null 74, p97 inhibitor -2 and Insulin prom inh 50.
Screening COc1cccc(CN2CCN(Cc3nc(C(C)C)cs3)CC2CCO)c1 (stereo unspecified) returned Lmaj promast -4, ROMK primary 0.57 and p97 inhibitor 0.
COc1ccccc1CC(=O)NCc1nn(-c2ccccc2)nc1C was read as p97 inhibitor -6.
O=C(NC(=S)Nc1ccc(S(=O)(=O)Nc2ncccn2)cc1)c1ccc(Br)cc1 was read as Lmaj promast -8, ROMK primary -1 and p97 inhibitor 6.
COc1ccc(CN(Cc2cc3cccc(C)c3[nH]c2=O)C(=O)N(C)C)cc1 was read as Lmaj promast -3, ROMK primary 0.041, bCat KO growth 86, HCT116 PTEN-null 85, p97 inhibitor 0 and Insulin prom inh -14.
For Cc1ccc(-c2cc3ccccc3nc2N2CCCC2)cc1 the results were Lmaj promast 6, bCat KO growth 71, HCT116 PTEN-null 72, p97 inhibitor 2 and Insulin prom inh 28.
For O=C(CN1CCN(S(=O)(=O)c2ccc(Br)cc2)CC1)N/N=C/c1cccnc1 the results were Lmaj promast 3, bCat KO growth 91, HCT116 PTEN-null 91 and p97 inhibitor 1.
Cc1cc([N+](=O)[O-])cnc1N1CCOCC1 was read as Lmaj promast -2, ROMK primary 1.1, bCat KO growth 100, HCT116 PTEN-null 110, p97 inhibitor -1 and Insulin prom inh 36.
Screening CCOc1ccc(CCNC(=O)COC(=O)c2ccco2)cc1OCC returned Lmaj promast 56*, ROMK primary -0.66, bCat KO growth 95, HCT116 PTEN-null 90, p97 inhibitor 0 and Insulin prom inh 0.
`CCC(C)NC(=S)Nc1ccc2nc(N3CCN(CC)CC3)cc(C)c2c1` (stereo unspecified) gave Lmaj promast 94*, ROMK primary 0.13 and p97 inhibitor 2.
COc1ccccc1NS(=O)(=O)c1cccc(NC(=O)c2sc3ccccc3c2Cl)c1 was read as Lmaj promast 95*, ROMK primary -0.53 and p97 inhibitor 3.
`Cc1cc(-c2ccccc2)n2nc(N)nc2n1` gave p97 inhibitor 3.
For Cn1c(=O)c(C(=O)COC(=O)c2cc(C(F)(F)F)nc3ccccc23)c(N)n(Cc2ccccc2)c1=O the results were Lmaj promast 45, ROMK primary 0.4, bCat KO growth 44, HCT116 PTEN-null 54, p97 inhibitor 1 and Insulin prom inh -40.
COC(=O)c1ccc(/C=C/C(=O)c2cccc(OC)c2)cc1 was read as Lmaj promast 5, ROMK primary 0.027, bCat KO growth 2.1*, HCT116 PTEN-null 1.9*, p97 inhibitor 6 and Insulin prom inh -413.
COc1ccccc1/C=C/C=N/N1CCN(Cc2ccc(Cl)cc2)CC1 was read as Lmaj promast 85*, ROMK primary -0.45, bCat KO growth 99, HCT116 PTEN-null 92 and p97 inhibitor 2.
For CCOc1ccc(NC(=S)N2CCN(C/C=C/c3ccccc3)CC2)cc1 the results were Lmaj promast 90*, ROMK primary 1 and p97 inhibitor 5.
Screening CC(C)SCCCCOc1ccc2ccccc2c1 returned Lmaj promast 72*, ROMK primary 0.6, bCat KO growth 66, HCT116 PTEN-null 75 and p97 inhibitor -4.
For O=C(NCCc1c[nH]c2ccccc12)C(=O)NCC(c1ccco1)N1CCN(c2ccccc2)CC1 (stereo unspecified) the results were Lmaj promast 89*, ROMK primary 0.37, bCat KO growth 79, HCT116 PTEN-null 67, p97 inhibitor 5 and Insulin prom inh -3.
Screening Cn1c(=O)c(C(=O)COC(=O)c2cc(-c3ccco3)nc3ccccc23)c(N)n(CC2CC2)c1=O returned Lmaj promast 62*, ROMK primary 0.22, bCat KO growth 39, HCT116 PTEN-null 36, p97 inhibitor 8 and Insulin prom inh 24.
`O=C(Nc1ccc(N2CCCC2)c(Cl)c1)c1ccc([N+](=O)[O-])o1` gave Lmaj promast 101*, ROMK primary 0.27 and p97 inhibitor -1.
`COc1cccc(CNCc2cccnc2)c1OCc1ccccc1` gave Lmaj promast 16, ROMK primary -0.33 and p97 inhibitor 1.
Screening CCOc1cc(/C=N/NC(=O)c2nn(C)cc2Br)ccc1OCc1ccccc1Cl returned Lmaj promast 72*, ROMK primary 0.083, bCat KO growth 80, HCT116 PTEN-null 80, p97 inhibitor -1 and Insulin prom inh 0.
NC(=O)c1cc(N=Nc2c(N)[nH]n(-c3c(Cl)cc(Cl)cc3Cl)c2=O)ccc1Cl was read as Lmaj promast -13, ROMK primary 0.11 and p97 inhibitor -2.
Screening Cc1ccc(-c2csc3ncnc(Oc4cccc5ccc(C)nc45)c23)cc1 returned Lmaj promast 21, ROMK primary -0.32, bCat KO growth 61, HCT116 PTEN-null 58, p97 inhibitor 5 and Insulin prom inh 26.
Screening COc1ccc(C2(O)CCN(CC(=O)Nc3nccs3)CC2)c(OC)c1 returned Lmaj promast 88*, ROMK primary -0.28, bCat KO growth 90, HCT116 PTEN-null 92 and p97 inhibitor -3.
Screening Fc1cccc(Cl)c1CSc1nnc2ccccn12 returned Lmaj promast -1, ROMK primary 0.063 and p97 inhibitor 2.
Cc1nn(C)c(Cl)c1C(=O)NCC(=O)Nc1ccc(C(C)C)cc1 was read as Lmaj promast -5, ROMK primary -0.014 and p97 inhibitor 4.
`CCOc1ccccc1N(CC(=O)NC(C)(C)C)C(=O)Cn1nnc(-c2ccc(C)o2)n1` gave Lmaj promast 60*, ROMK primary -0.039, bCat KO growth 101, HCT116 PTEN-null 101, p97 inhibitor 0 and Insulin prom inh -36.
Screening COC(=O)N/N=C/c1cc(N=Nc2ccccc2)ccc1O returned p97 inhibitor 5.
O=C(Oc1c(CN2CCOCC2)cc(Cl)c2cccnc12)c1cccs1 was read as Lmaj promast 100*, ROMK primary 2.1 and p97 inhibitor 0.
`c1ccc2c(N3CCCCC3)nnc(N3CCCCC3)c2c1` gave Lmaj promast 29, ROMK primary -1.3, bCat KO growth 87, HCT116 PTEN-null 97, p97 inhibitor -5 and Insulin prom inh 23.
